From PubChem BioAssay

Assays:
[1] = test system: Botulinum neurotoxin type F light chain protease (Clostridium botulinum); test: Clostridium botulinum type F light chain protease inhibitors, microsphere substrate cleavage, validation (AID 588459); conditions: multiplex microsphere protease substrate cleavage assay, flow cytometry; at 10 µM; hits give high values
[2] = target: Botulinum neurotoxin type A (Clostridium botulinum) (UniProt P0DPI0); test: BoNT/A light chain protease inhibitors, biochemical, multiplex microsphere flow cytometry, validation set (AID 588460); conditions: at 10 µM, hits give high values
Sequence of Botulinum neurotoxin type A (Clostridium botulinum) (P0DPI0 whole entry, looked up): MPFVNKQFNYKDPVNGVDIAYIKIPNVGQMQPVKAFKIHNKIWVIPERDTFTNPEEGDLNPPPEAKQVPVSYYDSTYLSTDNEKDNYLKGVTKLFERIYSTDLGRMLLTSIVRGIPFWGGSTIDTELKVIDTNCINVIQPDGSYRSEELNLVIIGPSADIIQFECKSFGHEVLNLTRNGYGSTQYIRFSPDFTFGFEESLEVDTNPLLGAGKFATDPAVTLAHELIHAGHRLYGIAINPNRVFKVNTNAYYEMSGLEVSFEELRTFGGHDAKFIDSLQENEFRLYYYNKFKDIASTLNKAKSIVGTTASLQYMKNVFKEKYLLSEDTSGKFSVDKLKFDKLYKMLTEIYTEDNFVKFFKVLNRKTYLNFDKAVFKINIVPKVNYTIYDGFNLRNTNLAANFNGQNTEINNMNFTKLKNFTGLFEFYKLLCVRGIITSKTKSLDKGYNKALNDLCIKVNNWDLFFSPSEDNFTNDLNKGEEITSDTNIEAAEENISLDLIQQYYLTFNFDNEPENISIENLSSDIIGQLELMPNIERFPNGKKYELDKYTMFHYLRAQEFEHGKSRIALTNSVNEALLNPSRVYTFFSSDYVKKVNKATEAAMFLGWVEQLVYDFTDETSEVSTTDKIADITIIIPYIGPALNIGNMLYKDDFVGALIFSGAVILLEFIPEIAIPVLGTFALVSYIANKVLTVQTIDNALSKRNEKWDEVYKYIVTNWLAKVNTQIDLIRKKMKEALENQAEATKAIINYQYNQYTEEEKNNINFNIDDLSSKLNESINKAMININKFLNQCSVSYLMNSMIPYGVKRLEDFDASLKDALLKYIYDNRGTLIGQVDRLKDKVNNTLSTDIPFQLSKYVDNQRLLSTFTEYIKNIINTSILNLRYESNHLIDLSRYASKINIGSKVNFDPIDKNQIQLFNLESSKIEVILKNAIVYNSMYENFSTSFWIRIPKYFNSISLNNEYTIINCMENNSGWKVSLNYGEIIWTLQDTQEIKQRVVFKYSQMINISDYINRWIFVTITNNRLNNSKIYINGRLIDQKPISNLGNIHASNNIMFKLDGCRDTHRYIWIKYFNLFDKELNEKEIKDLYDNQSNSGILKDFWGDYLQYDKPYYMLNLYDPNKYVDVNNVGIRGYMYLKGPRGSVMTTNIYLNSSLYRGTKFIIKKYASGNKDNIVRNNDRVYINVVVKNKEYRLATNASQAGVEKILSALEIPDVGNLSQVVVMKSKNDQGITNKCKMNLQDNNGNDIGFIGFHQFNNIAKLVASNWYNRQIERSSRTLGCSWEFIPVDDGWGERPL

[3] = target: Lethal factor (Bacillus anthracis) (UniProt P15917); test: Bacillus anthracis lethal factor inhibition, microsphere flow cytometry protease assay, validation at 10 µM (AID 588461); conditions: multiplex microsphere protease cleavage assay, hits give high values
Sequence of Lethal factor (Bacillus anthracis) (P15917 whole entry, looked up): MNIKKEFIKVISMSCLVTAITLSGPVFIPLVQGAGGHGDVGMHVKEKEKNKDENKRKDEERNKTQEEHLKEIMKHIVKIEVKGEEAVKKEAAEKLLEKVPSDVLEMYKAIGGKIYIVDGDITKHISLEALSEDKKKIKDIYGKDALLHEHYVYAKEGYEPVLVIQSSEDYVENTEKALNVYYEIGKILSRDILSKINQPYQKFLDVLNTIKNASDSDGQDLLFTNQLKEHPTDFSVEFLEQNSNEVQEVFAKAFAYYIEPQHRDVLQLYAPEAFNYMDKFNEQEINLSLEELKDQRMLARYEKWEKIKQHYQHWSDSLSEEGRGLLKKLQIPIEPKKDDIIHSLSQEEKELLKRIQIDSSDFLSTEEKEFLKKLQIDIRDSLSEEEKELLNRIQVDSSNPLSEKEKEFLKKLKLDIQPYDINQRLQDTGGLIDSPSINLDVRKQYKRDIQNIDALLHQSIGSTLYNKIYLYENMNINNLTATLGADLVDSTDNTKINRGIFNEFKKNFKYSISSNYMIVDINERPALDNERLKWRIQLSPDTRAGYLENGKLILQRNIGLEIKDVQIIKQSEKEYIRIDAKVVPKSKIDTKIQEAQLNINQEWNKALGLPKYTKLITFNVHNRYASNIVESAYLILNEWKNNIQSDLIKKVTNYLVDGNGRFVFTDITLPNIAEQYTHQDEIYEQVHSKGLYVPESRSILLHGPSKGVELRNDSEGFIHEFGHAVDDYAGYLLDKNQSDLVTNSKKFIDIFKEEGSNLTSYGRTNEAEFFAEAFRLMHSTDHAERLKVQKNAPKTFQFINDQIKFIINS

Measured: inhibition

COc1ccc(C(=O)Nc2nc3ccccc3c(=O)[nH]2)cc1
inactive: [1] -3.3% | [2] -2.3% | [3] -0.8%

CC(=O)OCC(=O)[C@@]1(O)[C@H](C)C[C@H]2[C@@H]3CCC4=CC(=O)C=C[C@]4(C)[C@@]3(F)[C@@H](O)C[C@@]21C
inactive: [1] 3% | [2] 0.4% | [3] 6.7%

COc1ccccc1C(=O)c1cc2ccc(O)cc2oc1=O
inactive: [1] -0.4% | [2] 0.1% | [3] 2.7%

CC1/C(=C\c2ccc(Cl)cc2)C(=O)C2CC1C2(C)C (stereo not drawn)
inactive: [1] 5.2% | [2] 0.2% | [3] -9.7%

Cc1ccc(/C(=C\CN2CCCC2)c2ccccn2)cc1
inactive: [1] -2% | [2] 0.3% | [3] 11.9%

O=C(NC(=S)N1CCCCC1)c1cccnc1
inactive: [1] 1.2% | [2] 1% | [3] -4.6%
